Assay results: the supplement of paper PMC6555819

What was measured:
Test in all cases: PBM binding z-score (relative to random genomic background probes); higher = stronger binding; sequences stand for … in GC…GCGATTGACAGCGTAGAATGAAGG
[1] = system: RARb homodimer (NR concentration 270 nM)
How it was run: (§1)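 Custom Agilent 4×180K protein-binding microarrays carried double-stranded probes. Their 34-nt variable regions held direct-repeat seeds, single-nucleotide variants, half-site ablations and random human genomic background sequences. Arrays were incubated 1 h with ligand-free nuclear receptor dimers in PBS pH 7.4, 2% milk, 0.02% Triton X-100, 1 mM DTT, 0.2 mg/mL BSA and 0.4 mg/ml salmon testes DNA. Antibodies against each partner (one per run) detected binding, and scanned fluorescence was regression-normalized. Binding z-scores use random background probes as reference.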

[2] = system: RARg:RXRa (NR concentration 270 nM, RXRa partner concentration 90 nM)
How it was run: as §1

[3] = system: RARg homodimer (NR concentration 270 nM)
How it was run: as §1

[4] = system: RXRa DBDmut IVT, anti-RXR (DBD mutation: RXRa K156A/R161A, NR concentration 90 nM)
How it was run: as §1

[5] = system: RXRa homodimer (NR concentration 180 nM)
How it was run: as §1

[6] = system: THRa:RXRa (NR concentration 90 nM, RXRa partner concentration 90 nM)
How it was run: as §1

[7] = system: THRa homodimer (NR concentration 90 nM)
How it was run: as §1

[8] = system: VDR homodimer (NR concentration 270 nM)
How it was run: as §1

Sequence | PBM binding z-score [1] | PBM binding z-score [2] | PBM binding z-score [3] | PBM binding z-score [4] | PBM binding z-score [5] | PBM binding z-score [6] | PBM binding z-score [7] | PBM binding z-score [8]
ATCTCTAGGTAAAGTTCGGTGAAAGATCGATAGA | 0.59 | 0.582 | 0.694 | 0.694 | 0.31 | 1.1 | 0.351 | 0.916
GCTAGCAGGCCATTTGTGTCACTCAATGACGGGC | -0.0499 | -0.217 | 0.011 | 0.131 | -0.25 | -0.583 | -0.967 | -0.895
ATCTCTAGGTAAAGATAGTTGAGTGAATGCAAAT | -0.216 | 0.504 | 0.43 | 0.115 | 0.0675 | 0.495 | 0.0736 | 0.275
TGATATAGGTAAATGCTAGGTGAAAGTCCGATCT | 0.551 | 0.276 | 0.33 | -0.331 | 0.453 | 1.18 | 0.59 | -0.0449
ACTTACGGGTCAACGAGGTTCTAGCACGCGTATA | 3.24 | 5.08 | 4.31 | 2.18 | 5.1 | 3.34 | 0.629 | 2.01
CTTACTGGGCCATCAGGTCATTGATATCAACGTT | 2.78 | 2.32 | 2.54 | 0.956 | 1.33 | 3.24 | 3.08 | 1.94
CCTCGCAGGCCAGGGTCACTCAAGCATTTCGCTT | 2.71 | 2.93 | 2.2 | 0.363 | 3.06 | 2.84 | 1.2 | 1.43
CAGCCTCGGTCAGGGCCAGTATAGGAGGAACGTT | 1.31 | 0.85 | 1.86 | -0.961 | -0.355 | -0.5 | -0.413 | -0.875
AGAATGAGGTTATTCGTAGATCAGGGAAGAAAGT | 0.677 | 1.86 | 0.782 | 2.5 | 2.29 | 2.32 | 0.475 | 1.07
GCGACCGGGGCATCAGCAGGTTACCATAACTTAA | 1.37 | 2.27 | 1.64 | -0.302 | 0.943 | 1.61 | 0.295 | -0.185
GATACAGGGTCAGCTAGAGGCCAGAGGATGGAAA | 3.55 | 6.91 | 4.81 | 1.22 | 4.69 | 2.93 | 0.198 | 0.847
TCTTGTAGATCAAGCAGTTTAAGAAAGCCTGAGT | -0.362 | -0.283 | -0.421 | 0.644 | -0.114 | -0.266 | -0.588 | -0.00897
TCATATAGGTAAGAGGTGAAAGTCGGTGTGGTAA | 1.34 | 1.19 | 0.66 | 1.84 | 1.99 | 1.69 | 0.894 | 0.13
TCATATAGCTAAAGGTGAAAGTCGAACGATATGA | 1.14 | 1.43 | 0.944 | 0.443 | 1.84 | 1.18 | -0.427 | -0.396
CGTTCAAGGTCAGCAGGTCAGTGAAAGCGACGTG | 5.45 | 6.75 | 7.14 | 3.31 | 5.46 | 4.18 | 3.13 | 2.25
CTCGAAAGGTCGGTTGTGGTGAGTATACGGATAA | 1.92 | 2.21 | 2.35 | 1.08 | 1.79 | 2.66 | 0.291 | 0.903
TCTTGTAGATCATGCAGGTTAAGAAAGCCTGAGT | 0.268 | 0.108 | 0.0949 | 0.784 | 0.65 | 0.509 | -0.0439 | 0.115
CCTTACGGGTCAAGGGTATAGCACGGGTGGTACG | 3.17 | 4.8 | 4.86 | 0.672 | 5.32 | 2.38 | 0.0653 | 0.904
CGTCCAAGGTCAGAGAGATCAGTGAATGCCGAGT | 3.33 | 4.47 | 5.03 | 2.73 | 3.39 | 3.31 | 1.57 | 1.58

Sequence | PBM binding z-score [1] | PBM binding z-score [2] | PBM binding z-score [3] | PBM binding z-score [4] | PBM binding z-score [5] | PBM binding z-score [6] | PBM binding z-score [7] | PBM binding z-score [8]
TCTAGTTGGTCAAATGTCACACACTCGAAATGCG | 1.64 | 1.73 | 1.78 | 1.24 | 1.68 | 0.653 | 0.677 | 0.702
ACTAGCAGGCCAAGTTTGGGTCACTAAAACAAAG | 2.17 | 2.1 | 1.53 | -0.281 | 0.88 | 2.52 | 0.917 | 0.383
GCTGCTAGGTCAGGCTGGTCAGCTAACGGGTACG | 2.55 | 2.75 | 4.34 | 0.391 | 1.07 | 1.63 | 0.201 | -0.177
ACAGGCAGGTGAGTGAAGGTAACTCAGCTGGACG | 0.0493 | -0.184 | 0.135 | -0.851 | 0.135 | 1.31 | -0.451 | -0.884
CCGACAGGGGCAGAAAGGTTACCATACCATCCGG | 2.48 | 1.84 | 1.71 | -0.361 | 1.99 | 1.14 | -0.126 | 0.344
TCATATAGGTAACGGTGAAAGTCGAACGATATGA | -0.17 | 0.474 | 0.423 | 0.399 | 0.79 | -0.0623 | -0.6 | -0.165
ATCTCTAGGTAACCAGTTCAGTGAAAGAGAGGAC | 1.05 | 0.822 | 0.768 | 0.358 | 0.791 | 1.35 | 1.18 | 1.35
ATCGAAAGGTCGTGAGGTGAATATACAGAAAGGC | 3.06 | 4.98 | 3.95 | 1.72 | 5.61 | 3.72 | 1.77 | 1.24
CTCGAAAGGTCGGTTGAGGTGAATATACGGATAA | 2.32 | 2.98 | 2.77 | 0.545 | 2.5 | 5.06 | 1.58 | 0.52
CGTCCAAGGTCAGCACGTCAGTGAAAGCGACGTG | 4 | 5.13 | 5.75 | 2.51 | 3.83 | 3.43 | 1.9 | 0.904
GGAACGAGGGCATTCGAGTAGATAGCATGGCGAT | 0.0849 | 0.96 | 1.23 | 3.24 | 0.859 | 1.41 | -0.662 | 1.51
TCGAGTAGGCTACCAATGGGGCATTCAGCTTTCT | -0.245 | -0.505 | -0.706 | -0.0858 | -0.356 | -0.828 | -0.931 | -0.898
GCTCGGAGGACAAGGTAAGAGCTTTGTCCGTAGA | -0.035 | -0.119 | 0.491 | -0.345 | -0.527 | 0.97 | -0.444 | -0.59
GCTACTTGGTCAGTAAAAGGTCACACACCGGTCG | 5.14 | 5.37 | 5.09 | 0.64 | 5.41 | 3.55 | 2.08 | 2.09
AATACAGGGTCACTAGACCAGAGTAGGTACGAAT | 2.96 | 4.98 | 4.81 | 2.68 | 5.91 | 3.24 | 1.08 | 2.54
TCTATTTGTTGATTAGGGCAACCGAAACAGCGGA | 0.77 | 0.864 | 0.859 | 1.28 | 0.492 | 0.89 | 0.561 | 0.505
TGTCAAAGTTCAAAGGTAACTTAAGTATCCACAC | 3.71 | 6.26 | 6.11 | 4.5 | 7.54 | 3.6 | -0.309 | 4.03
ATATGTAGGTTACTTCCGGGTCATTCAGGCTATG | 3.02 | 3.9 | 2.02 | 1.23 | 3.02 | 3.91 | 2.57 | 2.58
TCTTGTAGATCAGCAGGTTACGAAAGCTGGCCAA | 0.128 | -0.124 | -0.187 | 0.505 | 0.318 | 0.29 | -0.291 | -0.293

Sequence | PBM binding z-score [1] | PBM binding z-score [2] | PBM binding z-score [3] | PBM binding z-score [4] | PBM binding z-score [5] | PBM binding z-score [6] | PBM binding z-score [7] | PBM binding z-score [8]
CTCGAAACGTCGGTTGAGGTGAGTATACGGATAA | -0.165 | 0.0462 | 0.0959 | -0.0246 | -0.0266 | 2.55 | 1.2 | -0.242
ATATGTAGGTTACATTCGGGTCATTCAGGCTATG | 2.86 | 3.72 | 2.05 | 1.74 | 3.03 | 3.99 | 3.23 | 3.31
GCTTACGGGTCAAAGGTTATAGCATGAATAGAAT | 3.25 | 6.76 | 4.71 | 2.42 | 9.18 | 4.02 | 0.25 | 1.58
TCATATAGGTAAATGCTCGGTGAAAGTCCGATCT | 0.197 | 0.387 | 0.081 | 1.45 | 0.76 | 0.193 | 0.208 | 0.375
CGAACTAGGTCAGAACAGGCCAGTGAAGGATGAT | 2.09 | 2.58 | 2.86 | 0.213 | 1.28 | 2.53 | -0.201 | -0.281
TCAGGCAGGTGAAGGTAACTCAGGTACGCAGTCG | 0.705 | 0.13 | -0.00372 | 0.635 | 0.357 | 1.52 | 0.723 | 0.051
TCATATAGGTAAAGTTGAAAGTCGAACGATATGA | 0.521 | 0.699 | 0.882 | 1.02 | 1.15 | 0.311 | -0.665 | 0.121
ACTATTAGTTGGCTTAGGGCAACCGATACGACGC | 0.69 | 0.504 | 0.733 | 0.512 | 0.326 | 0.788 | 0.529 | 0.021
TGAATGAGGTTAGAGATCAGGGAACGTGGCGTCG | 0.675 | 1.04 | 0.944 | -0.0534 | 1.71 | 1.39 | 0.0858 | -0.315
CGTCCAAGGTCAATGCTAGGTCAGTTAAAGCATT | 5.03 | 7.56 | 6.8 | 3.49 | 5.03 | 4.67 | 2.9 | 3.2
TCTCGTTGGTCACGGAGGTCACACACGACGGGTA | 4.68 | 4.95 | 4.91 | 0.929 | 4.39 | 3.73 | 2.29 | 2.98
CCTAGCAGTCCAGGGTCACTCAAGCATTTCGCTT | 2.5 | 2.77 | 2.03 | 1.07 | 3.27 | 2.95 | 1.64 | 1.7
CAAACTAGTTCACAGAGGTCAAAGTCCGTGCGTA | 4.92 | 6.03 | 5.68 | 3.93 | 6.83 | 4.01 | 1.93 | 7.92
CCCTACGGGTCACGAGGTTATAGCACGACGAGCG | 4.13 | 6.2 | 5.6 | 1.19 | 7.45 | 3.59 | 1.02 | 1.66
GCGACTGGGGCAAAGCAGGTTACCATTAGGTTGG | 0.874 | 0.369 | 0.722 | -0.196 | 0.428 | 2.77 | -0.429 | -0.578
CCGAGTAGGTAATGGGGCATTCAGGCAACGGTGA | 0.64 | -0.0696 | 0.0893 | -0.575 | 0.0759 | 0.219 | 0.00825 | -0.22
CCTTACGGGTCACGACGTTATAGCACGACGAGCG | 3.34 | 5.56 | 5.15 | 0.951 | 6.26 | 2.99 | 0.181 | 0.722
CTCGAAAGGTAGGTTGAGGTGAGTATACGGATAA | 0.59 | 0.129 | 0.396 | -0.171 | 0.223 | 3.9 | 1.24 | 0.0952
GCGACTGGGGCACAGCAGGTTACCATAAGGTTGG | 1.23 | 0.566 | 0.841 | -0.647 | 0.331 | 2.47 | -0.0588 | -0.59
